Out of some 96,000 compounds screened, fewer than 10 were called active.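 How the source made its calls: active means activation factor of at least 2 at 5 µM in the primary screen; inactive means the rest.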 Only a sample is shown.

The target in the experiment is Cytochrome P450 2C19 (Homo sapiens) (UniProt P33261). In words: enhancers of cytochrome P450 2C19 turnover – biochemical, luminescence, primary screen (AID 1025).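 Further: 0 = wells with 2.5 mM tranylcypromine and 1 = vehicle-only wells.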 Conditions: recombinant CYP2C19, luciferin-H EGE luminescence; at 5 µM; active compounds read high; 0 = fully inhibited enzyme, 1 = untreated enzyme.
Cytochrome P450 2C19 (Homo sapiens), sequence (P33261 whole entry, looked up): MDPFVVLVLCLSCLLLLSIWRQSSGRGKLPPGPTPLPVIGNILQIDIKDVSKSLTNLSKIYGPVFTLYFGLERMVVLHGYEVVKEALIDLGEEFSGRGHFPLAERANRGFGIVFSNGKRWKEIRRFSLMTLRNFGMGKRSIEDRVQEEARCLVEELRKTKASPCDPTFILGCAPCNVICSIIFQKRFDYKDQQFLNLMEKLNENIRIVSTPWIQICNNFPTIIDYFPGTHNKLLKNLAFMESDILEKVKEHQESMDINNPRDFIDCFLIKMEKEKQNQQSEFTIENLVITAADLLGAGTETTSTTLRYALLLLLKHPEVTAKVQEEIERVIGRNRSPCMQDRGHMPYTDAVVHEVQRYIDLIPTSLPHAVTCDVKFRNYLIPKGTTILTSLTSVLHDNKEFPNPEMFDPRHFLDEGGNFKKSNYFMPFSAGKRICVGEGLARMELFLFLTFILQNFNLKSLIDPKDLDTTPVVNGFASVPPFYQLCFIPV
Regarding `CCC(C)NC(=O)c1c(N)n(/N=C/c2cccs2)c2nc3ccccc3nc12` (stereo unspecified), the activation factor is 0.9 (inactive). In the case of `Cc1ccc(C(=O)N2CCN(C(=O)N3CCOCC3)CC2)cc1`, the activation factor was 0.9 (inactive).

For `Cc1cccc(NC(=O)/C(=C\c2ccco2)NC(=O)c2ccccc2)c1`, the activation factor was 0.9 (inactive).

With `CC(C)Oc1ccc(CCc2n[nH]c(=S)n2Cc2ccccc2)cc1`, the activation factor was 0.8 (inactive). With `CCOC(=O)/C(=C\c1ccc([N+](=O)[O-])cc1)C(=O)c1cc(C(C)=O)c(Nc2ccccc2)s1` the figure was 0.4 (inactive); with `CCOc1cccc(SCc2noc(C(=O)NC(C)C)c2C(=O)O)c1`, 0.9 (inactive). With `Cc1cccc(C(=O)NCCCN2CCCC2=O)c1` the figure was 0.8 (inactive); with `COc1ccc(C(=O)NNC(=O)c2cnccn2)cc1[N+](=O)[O-]`, 0.9 (inactive). As to `Cc1cc(=O)[nH]c(SCc2cccc(F)c2)n1`, the activation factor was 0.9 (inactive). With `COc1ccc(NC(=O)/C(Cl)=C(/Cl)S(=O)Cc2ccc(C)cc2)cn1` (stereo unspecified) the figure was 0.7 (inactive).

Consider `COc1ccc(/C=C2\CCCC3C2=NN(C(=O)c2scnc2C)C3c2ccc(OC)cc2)cc1` (stereo unspecified), for which the activation factor was 0.7 (inactive).

Take `Cc1ccccc1-n1nc(C)c2cc(C(=O)NC3CC3)sc21`: the activation factor was 0.4 (inactive). With `Cc1onc(-c2c(Cl)cccc2Cl)c1C(=O)c1c[nH]c(C(=O)NC2CC2)c1` the figure was 1 (inactive). With `Cc1cccc(C(=O)Nc2ccc(C(=O)/C=C/c3cccs3)cc2)c1` the figure was 1 (inactive); with `CCOc1ccc(S(=O)(=O)NCCSc2ccccc2)cc1`, 0 (inactive); with `CN(C)S(=O)(=O)c1ccc(N2CCCC2)c(C(=O)NCc2ccccc2)c1`, 0.4 (inactive).

As to `COc1ccc(C(=O)Nc2nc(-c3ccc(OC)cc3)c(-c3ccc([N+](=O)[O-])cc3)s2)cc1`, the activation factor is 0.9 (inactive). With `Cc1nn(Cc2ccccc2Cl)c(C)c1NC(=O)Cn1nc([N+](=O)[O-])c(Cl)c1C` the figure was 1 (inactive); with `COC(=O)Nc1sc2nc(C)cc(C)c2c1-n1cccc1`, 0.8 (inactive); with `CCCc1nnc(NC(=O)c2cccs2)s1`, 0.9 (inactive). As to `O=C1Nc2ccc(Br)cc2/C1=N/N=C/C1=C(N2CCOCC2)C(=C\c2ccccc2)/CC1`, the activation factor was 1 (inactive). Take `O=C(N/N=C\c1cccc(Br)c1)c1ccccc1-n1cccc1`: the activation factor was 0.3 (inactive). With `CC(=O)N1Cc2ccccc2CC1C(=O)O` (stereo unspecified) the figure was 1.2 (inactive); with `O=C(c1cccc(N2CCCC2=O)c1)N1CCOCC1`, 1.1 (inactive); with `Cc1nn(CCOc2ccccc2)c(=O)n1-c1ccccc1F`, 0.5 (inactive). With `O=C(NCc1ccccc1)[C@@H]1CSC2c3ccccc3C(=O)N21` (stereo partly specified) the figure was 0.2 (inactive). With `N=c1ccn(CC(=O)NC(N)=O)c2ccccc12` the figure was 1.1 (inactive).

As to `CCC(=O)c1c[nH]c(C(=O)NCC2CCCO2)c1` (stereo unspecified), the activation factor is 1 (inactive).

As to `COc1ccc(Nc2nc(Cl)nc(NCc3ccco3)n2)cc1`, the activation factor was 1 (inactive).

On to `CN(C)/C=C/C(=O)c1ccccc1F`, for which the activation factor is 1.1 (inactive). With `C=CCn1c(Cn2nnc3ccccc32)nnc1SCC(=O)N/N=C/c1cc(Br)cc(OC)c1O` the figure was 0.8 (inactive); with `COC(=O)CCSc1cc([N+](=O)[O-])cc2c1c(C1OCCS1)nn2-c1ccccc1` (stereo unspecified), 0.9 (inactive). With `NC(=O)c1nsc(C(=O)N(CC(=O)NCc2ccc(F)cc2)Cc2ccco2)c1N` the figure was 0.8 (inactive). With `CCNC(=O)NC(=O)C(C)OC(=O)c1cc(S(=O)(=O)N2CCCCCC2)ccc1OC` (stereo unspecified) the figure was 0.3 (inactive); with `CCOC(=O)c1c(-c2ccccc2)csc1NC(=S)NC(=O)c1ccccc1`, 1.1 (inactive).

With `CCCNC(=O)c1ccccc1NC(=O)CSCc1ccc(OC)cc1`, the activation factor is 0.5 (inactive). With `CC(C)NC(=O)C(=O)N/N=C/c1ccco1` the figure was 1.1 (inactive); with `CC(C)CCNC(=O)CC1C(=O)N(Cc2ccccc2)C(C)c2nc3ccccc3n21` (stereo unspecified), 0.1 (inactive). Take `CCCCc1nc(NCCN)c(C#N)c2c1CSC(C)(C)C2`: the activation factor was 0.7 (inactive).

For the compound `Cc1ccc(S(=O)(=O)NCC(C)NS(C)(=O)=O)cc1` (stereo unspecified), the activation factor was 0.8 (inactive).

Consider `O=C(Nc1ccc(Sc2ccc(Br)cc2)cc1)c1ccco1`, for which the activation factor is 0.9 (inactive). For `CCCn1nnnc1NC(=O)COc1ccc(Cl)cc1C`, the activation factor is 0.3 (inactive). With `Cc1ccc(N(CC(=O)Nc2cccc(N(C)S(C)(=O)=O)c2)S(C)(=O)=O)cc1` the figure was 1 (inactive); with `O=C(NCCCCCCNC(=O)NCc1ccco1)NCc1ccco1`, 1.1 (inactive); with `CCCCNC(=O)CCn1c(=S)[nH]c2cc3c(cc2c1=O)OCO3`, 0.6 (inactive).

As to `CCC(=O)OCc1c(C(F)(F)F)nn(C)c1Oc1cccc(C(F)(F)F)c1`, the activation factor is 0.4 (inactive). With `COc1ccc(N(CC(=O)N/N=C/c2cccs2)S(=O)(=O)c2ccc(OC)c(OC)c2)cc1` the figure was 0 (inactive); with `CCc1c(C)sc(NC(=O)c2cccs2)c1C(N)=O`, 0.2 (inactive); with `Cc1nnc(NCCO)c2ccccc12`, 0.9 (inactive). With `COc1cc(/C=N/NC(=O)Nc2ccccc2)ccc1OCCOc1ccccc1C` the figure was 1 (inactive); with `Cc1[nH]nc(-c2ccc(OCc3cnn(-c4ccccc4)c3)cc2O)c1Oc1ccc(Cl)cc1`, 0.8 (inactive). As to `COc1ccc2c(c1)SC(C)CC2=O` (stereo unspecified), the activation factor was 0.2 (inactive). With `COC(=O)Nc1ccc(S(=O)(=O)N2CCN(CCN3C(=O)C4C5C=CC(C5)C4C3=O)CC2)cc1` (stereo unspecified) the figure was 0.9 (inactive); with `Cc1ccc(O)c(CNc2nc3ccccc3n2C)c1`, 0.6 (inactive). With `CSc1ccc(CCNC(=O)C2CCN(c3nnc(-n4cccc4)s3)CC2)cc1` the figure was 0.7 (inactive); with `O=C(CCc1ccc(S(=O)(=O)NC2CCCCC2)cc1)NCc1ccccc1`, 0.4 (inactive). With `O=c1[nH]c2c(c(=O)n1Cc1ccccc1)CCC2` the figure was 1 (inactive); with `Cc1ccc2nc(/C(C#N)=C\c3ccc(OC(=O)c4cccs4)cc3)[nH]c2c1`, 0.5 (inactive).

For `O=C(/C=C/c1ccccc1)c1ccoc1`, the activation factor was 0.7 (inactive).

Turning to `CN1C2CCC1/C(=C\c1ccccc1Cl)C(=O)/C2=C\c1ccccc1Cl`, the activation factor is 1.1 (inactive).

For `CC(N=Cc1nc(-c2ccccc2)oc1O)c1ccccc1` (stereo unspecified), the activation factor was 0.3 (inactive).

As to `O=C(NCN1CCN(CCO)CC1)c1cnccn1`, the activation factor is 1.1 (inactive). With `CC(Oc1ccc(Cl)cc1Cl)C(=O)/C=C/N(C)C` (stereo unspecified) the figure was 0.4 (inactive); with `CN(C)/C=C(\C#N)C(=O)c1cccnc1Oc1cccc(F)c1`, 0.6 (inactive).

As to `CC1CCC(N2CC(=O)N(Cc3ccc4c(c3)OCO4)C(c3ccc(F)cc3)C2=O)CC1` (stereo unspecified), the activation factor was 0.8 (inactive). For the compound `C/C(=N\NC(=O)c1ccccc1C)c1ccc(N2CCOCC2)cc1`, the activation factor was 1 (inactive). With `C=CCOc1cccc(CNn2cn[nH]c2=S)c1` the figure was 0.7 (inactive); with `COc1cc(OC)cc(C(=O)NC(=S)N2CCN(c3ccc(C(F)(F)F)cc3[N+](=O)[O-])CC2)c1`, 0.8 (inactive).

On to `Cc1ccc(N(Cc2ccc(C(=O)Nc3ccccc3C(=O)NCc3ccco3)cc2)S(C)(=O)=O)cc1C`, for which the activation factor was 0.1 (inactive). With `Cc1cc(=O)oc2ccc(OCC(=O)O)cc12` the figure was 1 (inactive); with `NC(=O)c1c(NC(=O)CSc2nnc(-c3ccco3)n2N)sc2c1CCCC2`, 0.7 (inactive); with `O=C(O)/C=C/C(=O)Nc1ccc(F)cc1F`, 0.9 (inactive). Regarding `Clc1ccc(COn2c(-c3ccc(Cl)cc3Cl)nc3ncccc32)cc1`, the activation factor is 0 (inactive). With `CCOCCn1c(C(C)C)nc2ccccc21` the figure was 0.8 (inactive).

In the case of `O=C(CCc1ccc(S(=O)(=O)N2CCOCC2)cc1)Nc1ccc2ccccc2c1`, the activation factor is 0.4 (inactive).

Turning to `CCC(CC)C(=O)N1CC(=O)Nc2ccc(Br)cc2C1c1ccccc1` (stereo unspecified), the activation factor was 0.5 (inactive). With `CC(N)C12CC3CC(CC(O)(C3)C1)C2` (stereo unspecified) the figure was 0.9 (inactive). With `COc1ccc(C(=O)CN(C(=O)c2ccc(Cl)cc2)N2C(=O)c3ccccc3C2=O)cc1` the figure was 0.6 (inactive); with `O=C(CCN1c2ccccc2Sc2ccccc21)Nc1ccccc1`, 0.2 (inactive); with `CCOc1cc(CNCCN(C)C)c(Cl)cc1OCC(=O)NCCc1ccccc1`, 1 (inactive). Take `Cc1cc(C(=O)Nc2c(C)nn(Cc3ccccc3)c2C)on1`: the activation factor is 0.9 (inactive). With `CC(C)CNC(=S)NNC(=O)c1ccccc1OC(F)F` the figure was 0.8 (inactive). With `Cc1ccccc1NC(=O)C(C)c1ccc(-c2ccccc2)c(F)c1` (stereo unspecified) the figure was 0.9 (inactive). With `Cc1ccc(CS(=O)(=O)CCC(=O)NC2CC2)cc1` the figure was 0.9 (inactive); with `O=C(NC1CCCCC1)C1CC(=O)N(CCc2ccccc2)C1` (stereo unspecified), 1.1 (inactive). `Cc1ccc(C2NC(=S)NC3=C2N2CCC3CC2)cc1` (stereo unspecified): the activation factor was 1.1 (inactive). With `C/C(=N\NS(=O)(=O)c1ccc(Br)cc1)c1cccs1` the figure was 0.3 (inactive). With `CC1(C)CC(CC(=O)O)C(=O)O1` (stereo unspecified) the figure was 1.1 (inactive); with `CCOC(=O)c1cnc(SC)nc1Sc1ccc(Cl)cc1Cl`, 0.7 (inactive); with `CS(=O)(=O)N(CC(=O)Nc1ccc(F)cc1F)c1cccc([N+](=O)[O-])c1`, 0.4 (inactive). With `CSc1ccccc1NC(=O)c1cc(C2CC2)on1` the figure was 0.7 (inactive); with `O=C(/C=C\NCC(=O)c1ccccc1)c1ccccc1`, 0.5 (inactive); with `O=C(NCc1ccccn1)c1cc(-c2ccccc2Cl)on1`, 0.9 (inactive). As to `COc1cc(/C=N\NC(=O)CNC(=O)c2cccc([N+](=O)[O-])c2)ccc1O`, the activation factor is 0.8 (inactive). With `COc1ccc(CC(=O)Nc2sc(Cc3ccccc3)c(C)c2C(N)=O)cc1`, the activation factor was 1 (inactive). In the case of `FC(F)(F)c1nnc2ccc(N3CCN(c4ccccc4)CC3)nn12`, the activation factor is 0.7 (inactive). With `CC1CC(C)CN(C(=O)CSc2nnc(CSc3ncccn3)n2C)C1` (stereo unspecified) the figure was 1.1 (inactive); with `Cc1cc2[nH]ncc2cc1NC(=S)NC(=O)c1ccccc1`, 0 (inactive).

Regarding `CCCCCCSc1nsc(N)n1`, the activation factor was 0.5 (inactive).

For `COc1cccc(-c2cc(C(=O)N/N=C/c3ccc(OC)c(COC(C)=O)c3)c3ccccc3n2)c1`, the activation factor is 0.5 (inactive). With `CC1=NN(C(=O)Cc2ccc(C)cc2)C(O)(c2cccnc2)C1` (stereo unspecified) the figure was 0.4 (inactive).
